Data on 7 compounds can be found in PubChem BioAssay.

Values joined by “and” are separate entries in the source; they are usually repeats but may differ in a detail not shown here. Equal entries are not always repeated. For some assays here: Potency and affinity values are given separately. More than one record can exist for a structure, and the calls need not agree. Active and inactive are the calls of the source. Unless noted, how the calls were made is not given here.

Assay [1] is described as follows: blockers of polyQ-driven CASP3 activation – cell-based (AID 1583). Particulars: polyglutamine-induced caspase-3 activation, cell assay; stronger effect = higher value;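 tested at 10 µM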.
Assay [2] can be described thus: yeast 75Q aggregation reduction – 75Q-TubU reporter (AID 1593). Particulars: Yeast 75Q polyglutamine aggregation reporter.
A short description of assay [3]: restoration of touch response, mutant HTT neurons – whole organism, C. elegans mechanosensory neurons, N-terminal huntingtin (AID 1599). Particulars: C. elegans polyQ-huntingtin mechanosensory neurons, stronger effect = higher value.
Assay [4] can be described thus: blockers of cytochrome c efflux from mitochondria – biochemical, purified mitochondria (AID 1603).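 Further: mouse liver mitochondria challenged with calcium chloride; signal normalized to the plate average as 100%.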 Particulars: stronger effect = lower value.
Assay [5] in a line: polyglutamine aggregate formation blockers (AID 1604). Particulars: polyglutamine-induced protein aggregation inhibition assay; stronger effect = higher value; tested at 2.5 µM.
Assay [6] can be described thus: glutamate transport activators, MN-1 cells, MN-1 cell line (AID 1612).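 Further: tested at 1 µM final; 0% = mean of DMSO vehicle wells on each plate; positive means more glutamate uptake than control and negative means less.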 Particulars: MN-1 motor neuron cells, stronger effect = higher value.
Assay [7] in a line: GFP-Q80 aggregate reduction, neuronal-like cells, cell-based, NGF-treated PC12, GFPQ80 (AID 1614).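 Further: lower means fewer inclusions and 0 means no inclusions at all.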 As to conditions: PC12 NGF-treated GFP-polyQ80 inclusion reduction.
Assay [8] in a line: 75Q-TubH aggregate inhibition, S. cerevisiae, yeast (AID 1616). As to conditions: S. cerevisiae 75Q-TubH polyglutamine aggregation suppression; stronger effect = higher value.
The nature of assay [9]: P. berghei load reduction in hepatocytes – cell-based, HepG2, luciferase luminescence, HepG2 viability, primary screen (AID 624349; in the data active means parasite load remaining mostly below about 12%, no sharp cut-off; inactive means mostly above about 10%;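 further: 100% = mean of DMSO negative control wells on the same plate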). Particulars: P. berghei liver stage in HepG2, luciferase luminescence, concentration not given here; parasite load remaining: stronger effect = lower value; viability: measured here: HepG2 viability without parasites.
In assay [10] the target is 6-phosphogluconate dehydrogenase, decarboxylating (Homo sapiens) (UniProt P52209). The experiment in a line: inhibition of human phosphogluconate dehydrogenase – biochemical, recombinant enzyme, NADPH absorbance, primary screen (AID 1159550;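 active means at least 20% inhibition of 6-phosphogluconate dehydrogenase activity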). As to conditions: recombinant 6PGD, NADPH absorbance 341 nm; at 10 µM; stronger effect = higher value.
Assay [11] in a line: EMT-state selective cytotoxicity in co-culture – imaging, PC-3E GFP, TEM4-18 mCherry, primary screen (AID 1345086;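 active means compounds killing one labelled cell type while sparing the other, by normalised counts and ratio limits, not self-fluorescent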;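 on all read-outs here: cells exposed to compound for 72 h before imaging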;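 on red/green cell ratio (normalised): normalised mesenchymal count divided by normalised epithelial count so high means epithelial killing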). Particulars: PC-3E GFP / TEM4-18 mCherry co-culture, imaging cell counts, at 1 µM; for red/green cell ratio (normalised): actives lie on both sides.
In assay [12] the test system is Aerobactin synthetase IucA (Klebsiella pneumoniae hvKP1). The experiment in a line: IucA enzyme inhibition, primary screen, biochemical, Spectrum library (AID 1346200).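 Further: 100% = wells without compound and 0% = wells lacking enzyme.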 As to conditions: malachite green pyrophosphate, A620, at 8 µM, stronger effect = lower value.
For assay [13], the system named is Aerobactin synthetase IucA (Klebsiella pneumoniae, hypervirulent). The experiment in a line: biochemical IucA inhibition screen of LOPAC library by absorbance (AID 1346212).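 Further: 100% = no compound wells and 0% = no enzyme wells.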 Particulars: IucA enzyme assay, absorbance (OD) readout; stronger effect = lower value;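 tested at 8 µM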.
Assay [14] in a line: viability loss with induced miR-34 in A549 – imaging, A549 dox-inducible miR-34, nuclei and caspase counts, primary screen (AID 1347080;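 active means compounds whose cell count with miR-34 switched on is under 0.7 times the count with it off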). As to conditions: A549 miR-34 inducible, Hoechst nuclei count, 48 h.
The target of assay [15] is Mitogen-activated protein kinase 7 (Homo sapiens) (UniProt Q13164). The experiment in a line: Gal4-ERK5 driven luciferase induction – cell-based, HTS, primary screen (AID 1508626;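 active means luciferase signal above three times the same-plate solvent-only control wells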;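 further: luciferase driven by Gal4-ERK5 fusion binding five Gal4 sites before minimal TATA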). As to conditions: HeLa Gal4-ERK5 transactivation, 18 h, at 5 µM, stronger effect = higher value.
Assay [16] is described as follows: galactose survival enhancers in mitochondrial complex I cybrids – cell-based, galactose medium, ATP luminescence, primary screen (AID 1645843;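 active means z-score of at least 1.8 in each of two replicates, scored against plate mean and spread of sample wells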;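 further: positive z means more ATP and so rescue of galactose-driven cybrid death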). As to conditions: complex I mutant cybrid cells, 72 h, stronger effect = higher value.
The nature of assay [17]: compounds altering viability of human ES cells (AID 493140).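 Further: cells exposed to compounds for four days before counting.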 Particulars: human embryonic stem cell survival screen; stronger effect = higher value.
The target in assay [18] is NAD(+) hydrolase SARM1 (Homo sapiens) (UniProt Q6SZW1). The experiment in a line: blocking NAD cleavage by SARM1 SAM-TIR – cell lysate, NAD-Glo luminescence (AID 1508614;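 active means compound whose remaining NAD level is above about 45 nM, limit read from the data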). Particulars: SAM-TIR HEK293T lysate NADase, at 1 µM, stronger effect = higher value.
A short description of assay [19]: MELAS cybrid and Rieske KO viability enhancers – cell-based, MELAS cybrids, Rieske KO mouse fibroblasts, CellTiter-Glo, primary screen (AID 1508586;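 active means mean z-score across replicates of 1.96 or higher in either the MELAS or the Rieske mutant cell line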;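 further: z relative to plate mean and SD of compound and empty wells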). Particulars: low glucose. For orientation: In ATP-based viability assays light output follows the ATP content of the culture.
[20] abbreviates: measured here: epithelial PC-3E GFP cell survival.
The mark [21] stands for this setting: measured here: mesenchymal TEM4-18 mCherry cell survival.
[22] abbreviates: stronger effect = lower value, cell number ratio, induced over uninduced.
[23] abbreviates: measured here: relative caspase fold change +Dox/-Dox.
Setting [24] is: measured here: total cells with miR-34 induction, stronger effect = lower value.
Setting [25] is: measured here: total cells without miR-34 induction.
[26] abbreviates: MELAS cybrid survival, CellTiter-Glo 48 h, stronger effect = higher value.
Setting [27] is: Rieske KO mouse fibroblast survival, CellTiter-Glo 72 h.

Mitogen-activated protein kinase 7 (Homo sapiens), sequence (Q13164 whole entry, looked up, the tested form may be a part): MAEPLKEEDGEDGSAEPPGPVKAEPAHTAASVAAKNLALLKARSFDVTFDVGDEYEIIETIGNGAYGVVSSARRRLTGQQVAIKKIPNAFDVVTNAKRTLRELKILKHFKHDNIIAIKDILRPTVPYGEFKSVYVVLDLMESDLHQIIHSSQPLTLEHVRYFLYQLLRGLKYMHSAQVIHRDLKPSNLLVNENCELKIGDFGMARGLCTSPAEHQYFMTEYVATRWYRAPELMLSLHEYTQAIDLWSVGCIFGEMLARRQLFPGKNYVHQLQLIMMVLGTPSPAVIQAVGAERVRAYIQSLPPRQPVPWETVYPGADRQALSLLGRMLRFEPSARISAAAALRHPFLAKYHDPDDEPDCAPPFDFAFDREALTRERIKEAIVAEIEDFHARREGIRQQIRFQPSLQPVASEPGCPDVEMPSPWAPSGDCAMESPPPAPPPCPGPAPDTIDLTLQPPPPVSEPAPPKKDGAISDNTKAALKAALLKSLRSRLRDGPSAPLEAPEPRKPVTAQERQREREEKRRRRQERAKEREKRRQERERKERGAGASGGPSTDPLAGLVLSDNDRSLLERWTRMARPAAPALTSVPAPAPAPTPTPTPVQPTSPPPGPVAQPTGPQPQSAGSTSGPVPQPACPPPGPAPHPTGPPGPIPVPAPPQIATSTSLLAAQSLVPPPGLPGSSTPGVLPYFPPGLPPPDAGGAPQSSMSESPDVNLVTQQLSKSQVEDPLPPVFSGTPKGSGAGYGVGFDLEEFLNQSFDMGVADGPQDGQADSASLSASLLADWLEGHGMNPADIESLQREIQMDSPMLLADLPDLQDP
6-phosphogluconate dehydrogenase, decarboxylating (Homo sapiens), sequence (P52209 whole entry, looked up): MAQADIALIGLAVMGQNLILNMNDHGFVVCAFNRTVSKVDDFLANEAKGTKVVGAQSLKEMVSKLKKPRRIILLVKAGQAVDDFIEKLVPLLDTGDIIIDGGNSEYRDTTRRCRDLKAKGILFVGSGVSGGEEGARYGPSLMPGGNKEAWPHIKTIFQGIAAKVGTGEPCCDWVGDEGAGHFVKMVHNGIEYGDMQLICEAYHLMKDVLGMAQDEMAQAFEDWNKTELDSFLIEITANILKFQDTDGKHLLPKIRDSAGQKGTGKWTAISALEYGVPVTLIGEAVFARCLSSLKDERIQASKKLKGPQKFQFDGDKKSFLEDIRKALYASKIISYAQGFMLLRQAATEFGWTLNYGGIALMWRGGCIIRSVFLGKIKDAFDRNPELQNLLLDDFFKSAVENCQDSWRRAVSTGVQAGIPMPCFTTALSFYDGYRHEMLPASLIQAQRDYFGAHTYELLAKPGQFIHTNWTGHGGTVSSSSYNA
NAD(+) hydrolase SARM1 (Homo sapiens), sequence (Q6SZW1 whole entry, looked up): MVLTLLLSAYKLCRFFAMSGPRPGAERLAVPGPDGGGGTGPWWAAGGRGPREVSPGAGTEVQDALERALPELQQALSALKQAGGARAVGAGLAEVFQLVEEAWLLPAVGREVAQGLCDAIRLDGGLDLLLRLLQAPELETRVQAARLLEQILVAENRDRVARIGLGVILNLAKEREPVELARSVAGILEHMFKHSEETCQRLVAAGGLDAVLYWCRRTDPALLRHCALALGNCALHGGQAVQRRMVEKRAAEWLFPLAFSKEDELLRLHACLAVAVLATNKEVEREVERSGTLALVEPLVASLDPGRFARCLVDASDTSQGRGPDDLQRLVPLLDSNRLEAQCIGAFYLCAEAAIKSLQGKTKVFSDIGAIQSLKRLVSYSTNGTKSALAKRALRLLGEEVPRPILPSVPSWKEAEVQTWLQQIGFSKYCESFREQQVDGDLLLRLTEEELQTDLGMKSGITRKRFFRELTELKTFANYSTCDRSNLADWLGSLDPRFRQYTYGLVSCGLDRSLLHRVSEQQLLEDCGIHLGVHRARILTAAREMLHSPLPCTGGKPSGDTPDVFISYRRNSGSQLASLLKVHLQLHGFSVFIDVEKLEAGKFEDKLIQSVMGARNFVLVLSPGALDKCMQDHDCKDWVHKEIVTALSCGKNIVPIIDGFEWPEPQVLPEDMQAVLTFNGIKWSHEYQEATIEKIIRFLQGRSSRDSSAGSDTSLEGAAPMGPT

`NC(N)=NOCC[C@H](N)C(=O)O`: the inhibition (in general, the change of the read-out against control, counted positive when it falls) in assay [1] was 10.5%; in assay [10], 12.8% (inactive). The compound also yielded a score in [2] of 1.23. In assay [3], this compound registered a rescue above control of -6.04. Also, the cytochrome c release ratio in assay [4] came out at 1.27. Also, the inhibition of aggregation in [5] amounted to 85.9%. Also, the glutamate uptake change in assay [6] is 11.4%. For the same compound, the inclusion score in assay [7] was 2. Further, in assay [8], the aggregation suppression score is 1.39. In addition, in [9], the parasite load remaining was 114% (inactive) and 105% (inactive). Further, the viability – broadly, a read-out of living cells in per cent, often relative to untreated cells – in [9] is 112% and 68.7%. Moreover, in assay [11], the red/green cell ratio (normalised) was 1.04 (inactive). Besides, the normalised cell number in assay [11] (setting [20]) was 0.91; in assay [11] (setting [21]), 0.95. Also, in assay [12], the activity remaining was 113% (inactive). Also, in assay [13], the remaining activity (in general, the signal under treatment as a percentage of the control signal) was 106% (inactive) and 121% (inactive). Moreover, the fold change was 1.01 (inactive) in [14] (stronger effect = lower value); 0.827 (inactive) in assay [14] (setting [22]); 1.39 and 1.69 in assay [14] (setting [23]). The cell count in [14] (setting [24]) was 9120 and 8920; in assay [14] (setting [25]), 8990 and 10800. The luciferase signal in [15] is 84 AU (inactive). In [16], the z-score was 0.085 (inactive).
As to `O=C(O)CC[N+](=O)[O-]`, in assay [10], the inhibition is -4.59% (inactive). Moreover, in assay [11], the red/green cell ratio (normalised) is 1.06 (inactive). For the same compound, the normalised cell number in assay [11] (setting [20]) was found to be 0.86; in [11] (setting [21]), 0.91. Further, the activity remaining in assay [12] is 105% (inactive). In [13], the remaining activity was 116% (inactive). Further, the fold change in assay [14] (stronger effect = lower value) was 1.06 (inactive); in assay [14] (setting [23]), 2.1. The cell count worked out at 10800 in assay [14] (setting [24]) and 10200 in [14] (setting [25]). Besides, the luciferase signal in assay [15] was 152 AU (inactive). In addition, the z-score in assay [16] was -0.29 (inactive).
On to `O=C1C=CC(=O)c2c(O)cccc21`, for which the inhibition in assay [1] was -40.3%; in assay [10], -2.17% (inactive). The score in assay [2] was 0.54. Also, in [3], the rescue above control turned out to be 2.83. Moreover, the cytochrome c release ratio in assay [4] worked out at 0.82. Further, in assay [5], the inhibition of aggregation is 100%. The glutamate uptake change in assay [6] was 42.9%. In addition, the aggregation suppression score in assay [8] was determined as 0.876. Moreover, the red/green cell ratio (normalised) in assay [11] is 0.98 (inactive). In addition, the normalised cell number in assay [11] (setting [20]) was determined as 1.05; in [11] (setting [21]), 1.03. In assay [12], the activity remaining is 127% (inactive). The fold change in [14] (stronger effect = lower value) is 0.989 (inactive); in assay [14] (setting [23]), 0.796. Also, the cell count in [14] (setting [24]) came out at 2420; in assay [14] (setting [25]), 2440. Besides, in assay [15], the luciferase signal was 52 AU (inactive).
In the case of `O=[N+]([O-])c1cc([As](=O)(O)O)ccc1O`, the inhibition in assay [1] was 4.6%; in assay [10], 11.3% (inactive). The compound further showed a score in assay [2] of 1.17. For the same compound, in assay [3], the rescue above control is -4.04. Besides, the cytochrome c release ratio in assay [4] was determined as 1.09. In addition, the inhibition of aggregation in assay [5] was determined as 3.7%. Further, the glutamate uptake change in assay [6] is -17%. The compound further displayed an inclusion score in assay [7] of 1.5. For the same compound, in assay [8], the aggregation suppression score turned out to be 1.08. Moreover, in assay [17], the survival is 4.83 (inactive). Besides, the parasite load remaining in assay [9] is 90.8% (inactive) and -0.22% (active) and 33.7% (inactive). In [9], the viability is 83.9% and 75.8% and 93.4%. Besides, the red/green cell ratio (normalised) in assay [11] was 1.34 (inactive). In addition, the normalised cell number in assay [11] (setting [20]) was 0.89; in assay [11] (setting [21]), 1.19. In addition, in assay [12], the activity remaining was 112% (inactive). The fold change in assay [14] (stronger effect = lower value) was 0.929 (inactive) and 0.938 (inactive); in assay [14] (setting [23]) it was 0.651 and 3.1. The cell count in [14] (setting [24]) was 8580 and 11200; in assay [14] (setting [25]) it was 9240 and 11900. The remaining NAD in [18] was 10 nM (inactive). In addition, the luciferase signal in assay [15] was 44 AU (inactive).
For the compound `[N-]=[N+]=CC(=O)OCC(N)C(=O)O` (stereo unspecified), the inhibition was 30.9% in assay [1] and 12.8% (inactive) in assay [10]. In assay [2], this compound had a score of 1.27. In addition, the rescue above control in assay [3] worked out at 6.35. The cytochrome c release ratio in assay [4] is 1.1. In addition, in assay [5], the inhibition of aggregation is -39.4%. Besides, the glutamate uptake change in assay [6] was -10.2%. In assay [7], the inclusion score turned out to be 1. In [8], this compound yielded an aggregation suppression score of 0.586. Further, the parasite load remaining in [9] is 3.63% (inactive). The viability in assay [9] turned out to be 82.2%. For the same compound, the red/green cell ratio (normalised) in [11] is 1.35 (inactive). In addition, the normalised cell number in assay [11] (setting [20]) was found to be 0.86; in assay [11] (setting [21]), 1.16. Also, in assay [12], the activity remaining was 105% (inactive). Further, the fold change was 0.832 (inactive) in assay [14] (stronger effect = lower value) and 1.38 in [14] (setting [23]). The cell count in assay [14] (setting [24]) was 601; in [14] (setting [25]), 722.
With `CN(C)[C@@H]1C(=O)C(C(N)=O)=C(O)[C@@]2(O)C(=O)C3=C(O)c4c(O)ccc(Cl)c4[C@@](C)(O)[C@H]3C[C@@H]12`, the inhibition in assay [1] was 15.6%; in assay [10], -12.1% (inactive). The same compound showed a score in [2] of 0.9. Further, the rescue above control in [3] turned out to be 0. Moreover, the cytochrome c release ratio in [4] was determined as 0.82. Besides, the inhibition of aggregation in assay [5] came to 9.52%. In addition, the glutamate uptake change in assay [6] is 10.1%. Further, the inclusion score in assay [7] is 0. In addition, the aggregation suppression score in [8] was found to be 0.363. Moreover, the survival in assay [17] is 14.3 (inactive). Moreover, the parasite load remaining in assay [9] was 104% (inactive) and 84.9% (inactive) and 79.4% (inactive). Further, in assay [9], the viability is 73.9% and 86% and 80%. Also, the red/green cell ratio (normalised) in assay [11] was 0.9 (inactive) and 1.54 (inactive). Further, the normalised cell number in assay [11] (setting [20]) is 1.16 and 0.93; in assay [11] (setting [21]), 1.04 and 1.43. Further, in [12], the activity remaining is 117% (inactive). Further, the fold change in assay [14] (setting [22]) was 0.926 (inactive); in assay [14] (setting [23]), 2.73. Further, the cell count in assay [14] (setting [24]) was 9350; in [14] (setting [25]), 10100. For the same compound, the z-score was -3.64 (inactive) in assay [19] (setting [26]) and -1.98 in assay [19] (setting [27]). Also, the remaining NAD in [18] is 10 nM (inactive). Moreover, in assay [15], the luciferase signal was 60 AU (inactive).
As for `COc1cc(OC)c(OC)cc1C=O`, in assay [9], the parasite load remaining was 70.8% (inactive). The viability in assay [9] turned out to be 91.7%. Moreover, in assay [10], the inhibition is -2.13% (inactive). Also, in [11], the red/green cell ratio (normalised) was 1.04 (inactive). Moreover, the normalised cell number worked out at 1.13 in assay [11] (setting [20]) and 1.18 in assay [11] (setting [21]). Moreover, the activity remaining in assay [12] was 109% (inactive). Besides, the fold change in [14] (stronger effect = lower value) was 0.932 (inactive); in assay [14] (setting [23]), 0.878. In addition, the cell count is 9380 in assay [14] (setting [24]) and 10100 in assay [14] (setting [25]). Besides, the figures for the z-score in assay [19] (setting [26]) and in [19] (setting [27]) were -0.272 (inactive) and 0.673, respectively. Also, the luciferase signal in [15] was 156 AU (inactive).
